These results are taken from PubChem BioAssay (NCATS).

Molecules are shown by their SMILES. Records with an inconclusive call do not appear. Calls of active or inactive are those of the source. Unless noted, calls come from the whole dose curve; as a rule, active = well fitted curve in the direction sought with a large enough effect; inconclusive = small, poorly fitted or top-dose-only effect, or another doubt; inactive = no such curve, though single readings can be large; an effect the other way counts as inactive or inconclusive.

In experiment [1] the target is Ferritin light chain (Equus caballus) (UniProt P02791). As to the kind of experiment: qHTS Validation Assay for Identification of Novel General Anesthetics (AID 2323). Note: series mostly up to about 77 µM. In outline:
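Apoferritin from horse spleen (10 uM) was mixed with 1-aminoanthracene at 50% saturation in PBS, then compounds were added. After 10 min at room temperature, fluorescence was read (ex 380 nm, em 535 nm) and normalized to free-probe and complex controls.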

Experiment [2] has as its target ATP-dependent DNA helicase Q1 (Homo sapiens) (UniProt P46063). Kind of experiment: qHTS Validation Assay for Inhibitors of RecQ-Like Dna Helicase 1 (RECQ1) (AID 2353). In outline: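 RECQ1T1 50 nM; forked duplex (20 bp + 30-nt ss tails) 200 nM, ATP 2 mM final; pH 8.0, 2 mM MgCl2, 2.5 ug/ml poly(dI-dC); 15 min compound preincubation; discontinuous kinetic read over 2 h at RT.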

Experiment [3] concerns the target RecQ-like DNA helicase BLM (Homo sapiens) (UniProt P54132). As to the kind of experiment: qHTS Validation Assay for Inhibitors of Bloom's syndrome helicase (BLM) (AID 2364). In outline:
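BLM 50 nM in 25 mM Tris-HCl pH 8.0, 5 mM NaCl, 2 mM MgCl2, 1 mM DTT, 0.01% Tween-20, 2.5 ug/ml poly(dI-dC); 15 min cpd preinc, RT. Start: 200 nM forked DNA + 2 mM ATP (final). TAMRA read, 2 reads 2 h apart.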

Experiment [4] can be described thus: Cytometric Cell-Based qHTS for Inhibitors of the mTORC1 Signaling Pathway in MEF (Tsc2-/-, p53-/-) Cells (AID 2660).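 Note: Tsc2 and p53 null MEFs carrying empty vector with compound for 24 h; percent of cells above a phospho-rpS6 to PI ratio cutoff in each well; series mostly up to about 38 µM.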 In outline: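 Immunofluorescence qHTS of rpS6 Ser235/236 phosphorylation: MEFs (Tsc2-/-, p53-/-) treated 24 h, 37 C, in DMEM + 10% FBS. Alexa-488 signal normalized to PI count, referenced to rapamycin (7.5 nM) and DMSO; PI cell number recorded for viability.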

Experiment [5] can be described thus: High Content Imaging Cell-Based qHTS for Inhibitors of the mTORC1 Signaling Pathway in MEF (Tsc2-/-, p53-/-) Cells (AID 2666).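 Note: percent of cells scored positive for phospho-rpS6 Ser235/236 immunostaining by imaging.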 In outline:
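Inhibition of rpS6 phosphorylation is measured by immunofluorescence imaging in empty-vector Tsc2-/-, p53-/- mouse embryonic fibroblasts after 24 hrs compound exposure at 37 degree Celsius. Results are reported as % positive cells per well.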

Experiment [6] can be described thus: High Content Imaging Cell-Based qHTS for Inhibitors of the mTORC1 Signaling Pathway in MEF Cells (AID 2667). Note: potency is the fitted concentration of half-maximal effect. The essentials:
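Fixed-cell imaging of phospho-S6 (Ser235/236, Alexa-488) after 24 hrs of compound treatment at 37 degree Celsius. Signal was normalized to Hoechst, and thresholds from the highest and lowest wells split cells into % active versus % non-active.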

Experiment [7] addresses Ubiquitin carboxyl-terminal hydrolase 2 (Homo sapiens) (UniProt O75604). Kind of experiment: qHTS Validation Assay for Inhibitors of Ubiquitin-specific Protease USP2a Using CHOP2 as the Reporter (AID 463106). The essentials:
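Inhibition is expressed relative to NEM as the full-inhibition control, with concentration-response curves classed by fit quality, magnitude and activity. Enzyme (USP2 core, 10nM) meets 25nM Ub-CHOP2 after compound preincubation; readings are taken at 60min.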

In experiment [8] the target is Tumor susceptibility gene 101 protein (Homo sapiens) (UniProt Q99816). As to the kind of experiment: qHTS Validation Assay for Iinhibitors of HIV-1 Budding by Blocking the Interaction of PTAP/TSG101 (AID 485342; calls by dose curve). The essentials:
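Fluorescence anisotropy measured PTAP-Tsg101 interaction. Final concentrations were 10 uM protein domain and 50 nM labeled peptide, equilibrated 20 min at room temperature.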

The nature of experiment [9]: qHTS Validation Assay to Find Inhibitors of Chronic Active B-Cell Receptor Signaling (AID 485345; active = well fitted curve in the direction sought with a large enough effect in the main read-out, with a control signal flat, not every such curve was filed as active). The essentials: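 TMD8 ABC-DLBCL cells with dox-inducible green luciferase–IκBα fusion and red native luciferase; compounds 46 uM–3 nM, 4 h at 37C with doxycycline in 0.5% FBS IMDM. Green/red ratio normalized to basal and 10 uM MG-132.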
In experiment [10] the target is Beta-2 adrenergic receptor (Homo sapiens) (UniProt P07550). Kind of experiment: qHTS validation assay of beta-arrestin-biased ligands of beta2-adrenergic receptor (AID 485366). In outline: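 Agonism was measured as beta-arrestin recruitment to recombinant beta2-AR, releasing tTA to drive luciferase. Cells were exposed for 18 hr at 37 degrees C to a series up to 46 microM. %Activity from corrected luminescence gave concentration-response curves.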

Experiment [11] deals with Thioredoxin reductase 1, cytoplasmic (Rattus norvegicus) (UniProt O89049). As to the kind of experiment: qHTS Assay for Inhibitors of Mammalian Selenoprotein Thioredoxin Reductase 1 (TrxR1) (AID 488773).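 Note: drop in NADPH fluorescence over an 8 min run after selenite addition; series mostly up to about 57 µM; nearly all actives have a fitted effect of over 40% in size.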 To be noted: Potency: inhibition. The essentials: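 Inhibition is scored from the loss of NADPH fluorescence between first and last reads of an 8-min kinetic run. Selenite (400 uM) was the substrate, added after 15 min compound preincubation at room temperature.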
Thioredoxin reductase 1, cytoplasmic (Rattus norvegicus), sequence (O89049 whole entry, looked up): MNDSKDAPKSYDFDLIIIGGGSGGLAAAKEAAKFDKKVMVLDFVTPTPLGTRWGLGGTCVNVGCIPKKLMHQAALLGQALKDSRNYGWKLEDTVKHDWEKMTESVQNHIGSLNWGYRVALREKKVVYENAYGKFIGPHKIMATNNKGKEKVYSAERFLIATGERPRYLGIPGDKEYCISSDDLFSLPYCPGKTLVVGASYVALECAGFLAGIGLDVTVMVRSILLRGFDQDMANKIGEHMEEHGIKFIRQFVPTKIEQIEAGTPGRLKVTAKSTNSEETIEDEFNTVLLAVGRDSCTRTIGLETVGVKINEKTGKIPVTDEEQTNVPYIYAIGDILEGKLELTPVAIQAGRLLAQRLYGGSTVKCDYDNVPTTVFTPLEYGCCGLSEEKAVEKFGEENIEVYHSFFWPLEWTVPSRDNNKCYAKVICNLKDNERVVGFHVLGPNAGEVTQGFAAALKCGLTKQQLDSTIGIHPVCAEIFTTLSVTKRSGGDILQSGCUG

The target in experiment [12] is Flap endonuclease 1 (Homo sapiens) (UniProt P39748). Kind of experiment: qHTS Validation Assay for the Inhibitors of Human Flap endonuclease 1 (FEN1) (AID 488816). In outline: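 Steps: add FEN1 (10 nM reagent) or buffer only; pin compounds; hold 15 min at room temperature; start with substrate, 50 nM final; read at 0 and 15 min; correct, normalize and fit a four-parameter Hill curve.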

The nature of experiment [13]: Cytometry Cell-Based qHTS for Inhibitors of the mTORC1 Signaling Pathway in MEF cells (AID 2668).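 Note: Tsc2-/- p53-/- mouse embryonic fibroblasts stably re-expressing wild-type Tsc2; percent cells positive for phospho-rpS6 Ser235/236 relative to propidium iodide stain; series mostly up to about 38 µM.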 The essentials: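 Pathway inhibition in WT Tsc2-rescued Tsc2-/-, p53-/- MEFs is measured as the Alexa-488 phospho-rpS6 to propidium iodide intensity ratio after 24 hrs of compound at 37 degree Celsius. PI-stained cell number gives viability.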
Experiment [14] is described as follows: Validation screen for small molecules that induce DNA re-replication in MCF 10A normal breast cells (AID 463097). Note: nearly all actives have a fitted effect of over 60% in size. The essentials:
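DNA re-replication was detected as a rise in nuclei with elevated Hoechst fluorescence after a 48 hr compound exposure of MCF 10A cells at 37 C.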

The target of experiment [15] is DNA polymerase III PolC-type (Bacillus subtilis (strain 168)) (UniProt P13267). As to the kind of experiment: qHTS Validation Assay for the Inhibitors of DNA Replication in Gram-Positive Bacteria (AID 485295).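 Note: reconstituted holoenzyme with PolC plus beta clamp SSB and primase; PicoGreen fluorescence of double-stranded DNA made on primed circular M13 template; series mostly up to about 57 µM.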 In outline:
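Primed replication of single-stranded M13Gori by a four-protein B. subtilis holoenzyme is measured at room temperature. Double-stranded product is quantified by PicoGreen fluorescence after an EDTA stop; inhibition is scaled between DMSO and EDTA controls.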

Experiment [16] in a line: Quantitative high throughput screen for delayed death inhibitors of the malarial parasite plastid, 96 hour incubation (AID 488745).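 Note: luciferase-expressing P. falciparum in erythrocytes at 2% hematocrit and 0.1% parasitemia; series mostly up to about 29 µM; nearly all actives have a fitted effect of over 70% in size.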 The essentials: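 Luciferase-expressing P. falciparum, infected RBCs 2% Hct/0.1% parasitemia (final); 96 h cpd exposure, 37 C, 5% CO2; RPMI 1640 + 0.5% Albumax, bicarbonate, gentamycin. Readout: luminescence loss = growth inhibition.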
A short description of experiment [17]: Quantitative high throughput screen for delayed death inhibitors of the malarial parasite plastid, 48 hour incubation (AID 488752). Note: nearly all actives have a fitted effect of over 65% in size. Note: potency is the fitted concentration of half-maximal effect. The essentials:
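Luciferase-expressing P. falciparum in RBCs, 2% Hct, 0.1% parasitemia final; RPMI 1640 + 0.5% Albumax; 48 h, 37 C, 5% CO2; luminescence readout, signal drop = growth inhibition.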

The target of experiment [18] is Thioredoxin reductase 1, cytoplasmic (Rattus norvegicus) (UniProt O89049). As to the kind of experiment: qHTS Assay for Substrates of Mammalian Selenoprotein Thioredoxin Reductase 1 (TrxR1) (AID 488772).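 Note: series mostly up to about 57 µM; a drop in NADPH fluorescence below the no-compound background marks a TrxR1 substrate.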 In outline:
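In this dual-purpose format, potential substrates are identified from the first fluorescence read after selenite addition, not from the 8-minute delta. Rat enzyme is preincubated with NADPH and then with compound at ~22 deg C.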

Experiment [19] has as its target M-phase phosphoprotein 8 (Homo sapiens) (UniProt Q99549). As to the kind of experiment: qHTS Validation Assay for Inhibitors for MPP8 Chromodomain Interactions with Methylated Histone Tails (AID 488949).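 Note: AlphaScreen signal from MPP8 chromodomain bound to biotinylated H3K9me3 peptide; top concentration of the series differs between compounds; nearly all actives have a fitted effect of over 55% in size.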 The essentials: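 Disruption of the preformed MPP8–trimethyl-H3K9 peptide complex (both 50 nM, 30 min, RT) is measured after 30 min compound exposure, using AlphaScreen proximity beads; aurintricarboxylic acid titration serves as plate control.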

For experiment [20], the target named is ATP-dependent 6-phosphofructokinase (Trypanosoma brucei brucei) (UniProt O15648). Kind of experiment: qHTS Validation Assay to Find Inhibitors of T. brucei phosphofructokinase (AID 485368). To be noted: outcome: dose series up to 57.5 µM. In outline: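 ADP-Glo luminescence, two-step: residual ATP depleted, then ADP converted to ATP for luciferase. Enzyme 1.25 nM, F6P 0.5 mM, ATP 0.1 mM, pH 8.0 TEA buffer, 45 min RT. Curves fitted and classed by quality and efficacy.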
ATP-dependent 6-phosphofructokinase (Trypanosoma brucei brucei), sequence (O15648 whole entry, looked up): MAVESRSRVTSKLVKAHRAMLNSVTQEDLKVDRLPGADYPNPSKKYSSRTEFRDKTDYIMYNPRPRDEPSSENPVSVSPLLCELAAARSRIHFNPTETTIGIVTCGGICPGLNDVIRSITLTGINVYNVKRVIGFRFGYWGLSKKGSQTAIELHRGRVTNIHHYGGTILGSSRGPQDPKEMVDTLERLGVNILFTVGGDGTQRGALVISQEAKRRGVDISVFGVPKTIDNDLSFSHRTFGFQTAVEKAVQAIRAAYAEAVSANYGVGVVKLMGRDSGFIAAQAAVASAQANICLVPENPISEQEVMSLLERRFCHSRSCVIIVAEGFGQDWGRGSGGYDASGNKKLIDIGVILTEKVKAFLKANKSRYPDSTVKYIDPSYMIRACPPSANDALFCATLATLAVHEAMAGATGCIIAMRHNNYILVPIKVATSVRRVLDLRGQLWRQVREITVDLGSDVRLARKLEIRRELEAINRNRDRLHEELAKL

RecQ-like DNA helicase BLM (Homo sapiens), sequence (P54132 whole entry, looked up): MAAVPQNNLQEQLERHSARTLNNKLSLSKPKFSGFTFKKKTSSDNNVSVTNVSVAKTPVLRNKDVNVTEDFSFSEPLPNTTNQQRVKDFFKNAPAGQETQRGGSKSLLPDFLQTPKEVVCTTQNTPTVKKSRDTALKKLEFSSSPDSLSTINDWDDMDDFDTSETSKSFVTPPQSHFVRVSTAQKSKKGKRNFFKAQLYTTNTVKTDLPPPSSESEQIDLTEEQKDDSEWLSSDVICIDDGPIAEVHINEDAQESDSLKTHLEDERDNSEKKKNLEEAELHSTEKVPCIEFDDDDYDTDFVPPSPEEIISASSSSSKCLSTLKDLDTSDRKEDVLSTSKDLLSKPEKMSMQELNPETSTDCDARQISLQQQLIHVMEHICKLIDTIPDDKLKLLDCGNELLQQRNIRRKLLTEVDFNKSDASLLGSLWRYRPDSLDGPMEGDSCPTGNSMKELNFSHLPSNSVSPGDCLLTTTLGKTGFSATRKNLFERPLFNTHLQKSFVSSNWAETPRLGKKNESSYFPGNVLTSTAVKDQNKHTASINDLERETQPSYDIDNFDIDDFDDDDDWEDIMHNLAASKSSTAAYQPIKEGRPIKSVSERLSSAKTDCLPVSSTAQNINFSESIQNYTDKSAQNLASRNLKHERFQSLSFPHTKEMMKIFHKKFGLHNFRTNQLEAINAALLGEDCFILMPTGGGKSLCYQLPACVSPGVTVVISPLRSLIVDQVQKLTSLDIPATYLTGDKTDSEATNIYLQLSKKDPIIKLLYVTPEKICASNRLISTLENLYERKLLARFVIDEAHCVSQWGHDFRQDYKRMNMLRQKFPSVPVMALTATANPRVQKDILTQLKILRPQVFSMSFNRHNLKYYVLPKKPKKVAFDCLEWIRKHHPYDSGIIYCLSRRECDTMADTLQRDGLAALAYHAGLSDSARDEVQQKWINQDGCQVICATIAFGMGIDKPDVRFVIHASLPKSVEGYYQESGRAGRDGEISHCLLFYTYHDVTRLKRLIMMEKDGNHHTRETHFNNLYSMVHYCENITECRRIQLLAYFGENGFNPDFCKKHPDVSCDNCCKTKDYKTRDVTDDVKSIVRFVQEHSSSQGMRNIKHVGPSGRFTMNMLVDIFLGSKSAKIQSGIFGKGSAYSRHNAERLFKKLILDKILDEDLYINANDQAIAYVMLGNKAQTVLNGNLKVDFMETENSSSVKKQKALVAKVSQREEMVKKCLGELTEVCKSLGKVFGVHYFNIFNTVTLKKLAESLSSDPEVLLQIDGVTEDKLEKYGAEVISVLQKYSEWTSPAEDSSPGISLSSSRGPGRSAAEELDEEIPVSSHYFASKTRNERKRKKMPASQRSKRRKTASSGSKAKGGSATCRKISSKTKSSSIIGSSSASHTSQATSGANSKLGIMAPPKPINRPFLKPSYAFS
ATP-dependent DNA helicase Q1 (Homo sapiens), sequence (P46063 whole entry, looked up): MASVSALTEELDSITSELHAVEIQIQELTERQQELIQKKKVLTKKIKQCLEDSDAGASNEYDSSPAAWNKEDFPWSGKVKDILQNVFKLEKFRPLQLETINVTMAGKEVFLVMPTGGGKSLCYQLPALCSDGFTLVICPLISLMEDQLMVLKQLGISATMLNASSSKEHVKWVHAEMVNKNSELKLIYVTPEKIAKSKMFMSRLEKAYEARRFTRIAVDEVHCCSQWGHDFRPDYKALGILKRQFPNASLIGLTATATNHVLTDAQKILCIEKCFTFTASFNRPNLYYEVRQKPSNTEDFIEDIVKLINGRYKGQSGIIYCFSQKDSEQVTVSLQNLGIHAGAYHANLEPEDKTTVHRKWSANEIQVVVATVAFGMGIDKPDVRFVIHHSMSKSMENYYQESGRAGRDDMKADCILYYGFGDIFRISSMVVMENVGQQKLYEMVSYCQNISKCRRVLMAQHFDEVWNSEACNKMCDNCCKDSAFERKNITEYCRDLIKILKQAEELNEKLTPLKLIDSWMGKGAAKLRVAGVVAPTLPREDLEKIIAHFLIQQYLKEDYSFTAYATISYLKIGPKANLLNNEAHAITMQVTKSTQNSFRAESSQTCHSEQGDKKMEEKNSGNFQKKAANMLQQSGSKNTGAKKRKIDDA
Ubiquitin carboxyl-terminal hydrolase 2 (Homo sapiens), sequence (O75604 whole entry, looked up): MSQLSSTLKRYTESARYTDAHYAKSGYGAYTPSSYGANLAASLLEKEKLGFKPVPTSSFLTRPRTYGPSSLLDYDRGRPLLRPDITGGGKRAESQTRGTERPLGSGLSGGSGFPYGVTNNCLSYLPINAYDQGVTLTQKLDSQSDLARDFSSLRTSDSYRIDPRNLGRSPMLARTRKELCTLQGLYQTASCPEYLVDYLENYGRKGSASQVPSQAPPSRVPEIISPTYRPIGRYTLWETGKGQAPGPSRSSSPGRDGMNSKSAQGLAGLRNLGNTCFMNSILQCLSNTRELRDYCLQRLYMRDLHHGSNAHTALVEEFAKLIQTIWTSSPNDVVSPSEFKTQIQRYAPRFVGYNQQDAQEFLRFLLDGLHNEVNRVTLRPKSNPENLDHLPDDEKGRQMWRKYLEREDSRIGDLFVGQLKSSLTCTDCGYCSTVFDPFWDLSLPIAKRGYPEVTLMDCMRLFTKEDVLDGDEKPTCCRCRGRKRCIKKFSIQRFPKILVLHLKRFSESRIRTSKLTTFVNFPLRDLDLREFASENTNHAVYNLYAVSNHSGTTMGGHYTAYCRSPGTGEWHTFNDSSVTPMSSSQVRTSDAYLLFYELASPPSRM
Tumor susceptibility gene 101 protein (Homo sapiens), sequence (Q99816 whole entry, looked up, the tested form may be a part): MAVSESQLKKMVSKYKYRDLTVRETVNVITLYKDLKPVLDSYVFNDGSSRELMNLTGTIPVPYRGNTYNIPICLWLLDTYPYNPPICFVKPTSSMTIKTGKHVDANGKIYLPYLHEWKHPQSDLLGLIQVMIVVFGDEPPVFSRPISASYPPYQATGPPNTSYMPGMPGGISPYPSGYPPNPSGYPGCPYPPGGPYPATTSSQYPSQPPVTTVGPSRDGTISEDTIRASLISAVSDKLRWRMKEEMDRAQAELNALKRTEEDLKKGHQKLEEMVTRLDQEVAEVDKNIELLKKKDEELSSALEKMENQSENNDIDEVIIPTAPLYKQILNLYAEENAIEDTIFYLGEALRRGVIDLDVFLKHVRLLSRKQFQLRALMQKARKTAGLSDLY
M-phase phosphoprotein 8 (Homo sapiens), sequence (Q99549 whole entry, looked up): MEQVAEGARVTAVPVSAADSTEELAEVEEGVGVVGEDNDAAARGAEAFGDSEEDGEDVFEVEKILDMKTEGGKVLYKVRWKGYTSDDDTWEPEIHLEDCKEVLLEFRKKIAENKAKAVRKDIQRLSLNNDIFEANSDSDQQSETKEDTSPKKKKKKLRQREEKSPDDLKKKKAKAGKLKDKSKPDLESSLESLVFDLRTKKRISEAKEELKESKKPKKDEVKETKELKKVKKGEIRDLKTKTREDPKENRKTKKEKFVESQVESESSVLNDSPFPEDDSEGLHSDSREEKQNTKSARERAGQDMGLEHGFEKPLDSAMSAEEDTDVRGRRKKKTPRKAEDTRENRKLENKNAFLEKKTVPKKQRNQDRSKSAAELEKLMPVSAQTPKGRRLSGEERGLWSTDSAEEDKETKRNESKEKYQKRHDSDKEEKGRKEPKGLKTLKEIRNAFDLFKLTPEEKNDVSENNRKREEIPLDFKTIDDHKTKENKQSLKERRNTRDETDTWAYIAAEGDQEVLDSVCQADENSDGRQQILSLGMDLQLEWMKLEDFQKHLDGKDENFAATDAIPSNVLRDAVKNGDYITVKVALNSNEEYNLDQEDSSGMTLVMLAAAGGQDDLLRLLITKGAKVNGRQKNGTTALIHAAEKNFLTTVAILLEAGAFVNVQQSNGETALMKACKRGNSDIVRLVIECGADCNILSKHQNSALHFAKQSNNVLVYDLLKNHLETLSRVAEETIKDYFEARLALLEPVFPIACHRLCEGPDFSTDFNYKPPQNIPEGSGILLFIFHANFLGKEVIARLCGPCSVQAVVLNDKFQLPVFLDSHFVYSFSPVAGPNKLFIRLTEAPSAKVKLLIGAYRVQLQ

`CCC(=O)c1ccc2c(c1)N(CCCN(C)C)c1ccccc1S2`: the outcome in experiment [1], in [4], in experiment [7], in experiment [8] and in [10] was inactive. For the same compound, the Potency result in experiment [2], in experiment [3], in experiment [5], in experiment [9], in experiment [11] and in experiment [12] was “inactive” throughout. Further, the Potency in [6] is 16.5 µM (active).
As for `O=C1CC2(CCCC2)CC(=O)N1CCCCN1CCN(c2ncccn2)CC1`, the compound was called inactive in [1], in [4], in [7], in experiment [8] and in experiment [18]. In addition, the Potency entry in experiment [2], in experiment [3], in [5], in experiment [6], in experiment [13] and in experiment [14] was “inactive” each time. For the same compound, the Potency entry in experiment [15], in experiment [9], in experiment [16], in experiment [17], in experiment [11] and in experiment [12] was “inactive” throughout. The Potency entry in experiment [19] is “inactive”.
On to `C[C@]12CCC(=O)C=C1CC[C@@H]1[C@@H]2C(=O)C[C@@]2(C)[C@H]1CC[C@]2(O)C(=O)CO`, for which the result in experiment [1], in experiment [4], in [7], in experiment [8], in experiment [10] and in experiment [20] was inactive. Moreover, the Potency entry in experiment [2], in experiment [3], in experiment [5], in experiment [6], in [13] and in experiment [14] was “inactive” throughout. The Potency result in [16], in experiment [17], in [12] and in experiment [19] was “inactive” each time.
With `CCO/C([O-])=N/c1c[n+](N2CCOCC2)no1`, the compound was classed as inactive in experiment [1], in experiment [4], in experiment [7], in [8], in experiment [10] and in [20]. Further, the Potency entry in [2], in experiment [5], in experiment [6], in experiment [13], in [14] and in experiment [15] was “inactive” in each case. For the same compound, the Potency result in [9], in [17], in experiment [11] and in experiment [12] was “inactive” each time.
As for `CN(C)C/C=C(/c1ccc(Br)cc1)c1cccnc1`, the compound was classed as inactive in [1], in experiment [4], in [7], in experiment [8], in [10] and in [20]. Also, the compound was called inactive in experiment [18]. For the same compound, the Potency entry in experiment [2], in experiment [3], in [5], in experiment [6], in experiment [13] and in [14] was “inactive” in each case. For the same compound, the Potency entry in experiment [15], in [9], in [11], in experiment [12] and in [19] was “inactive” each time. Further, the Potency in [17] is 13.1 µM (active).
Consider `CCCNC(C)C(=O)Nc1ccccc1C` (stereo not given), for which the outcome in [1], in [4], in experiment [7], in [8], in experiment [10] and in experiment [18] was inactive. The Potency entry in experiment [2], in experiment [3], in experiment [5], in experiment [6], in [13] and in [14] was “inactive” throughout. Further, the Potency result in experiment [15], in experiment [9], in experiment [16], in [11] and in [12] was “inactive” each time.
As to `CCN(CC)CCOCCOC(=O)C1(c2ccccc2)CCCC1`, the result in experiment [1], in [4], in experiment [7], in [8] and in experiment [18] was inactive. Moreover, the Potency result in experiment [2], in experiment [3], in [5], in experiment [6], in experiment [13] and in experiment [14] was “inactive” throughout. In addition, the Potency result in experiment [15], in experiment [9], in experiment [11] and in experiment [12] was “inactive” throughout.
As to `CCCN(CCC)CCc1cccc2c1CC(=O)N2`, the call in experiment [1], in experiment [4], in experiment [7], in experiment [8] and in [10] was inactive. Besides, the Potency entry in experiment [2], in experiment [5], in experiment [6], in [13], in [14] and in [15] was “inactive” each time. Besides, the Potency entry in [9], in experiment [16], in experiment [17], in experiment [11], in experiment [12] and in experiment [19] was “inactive” each time.
